Compound activity from PubChem.
Rows were chosen to be rich in hits. Some 3.5% of all compounds tested hit in one or more screens of this group.
GPR151 activ: human GPR151 activation | AID 1508602 | PathHunter beta-arrestin GPR151 cells, luminescence | activation, % at 11.2 µM | Q8TDV0 | 650,000 compounds, 1% hits; in the data active means activation above about 4.9%;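 further: 0% = median of compound wells and 100% = cells with positive control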
MITF inh: blocks human microphthalmia-associated transcription factor; O75030; AlphaScreen MITF homodimerization, bead proximity signal; inhibition, % at 2.6 µM; 650,000 compounds, 0.91% hits; in the data active means inhibition above about 50%;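 further: 0% = vehicle wells with protein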
TEAD-YAP inh: TEAD-YAP interaction inhibition | HEK-TIYL cells, TEAD-Gal4/YAP UAS-luciferase luminescence | 640,000 compounds, 1.4% hits | inhibition, % at 9.12 µM; in the data active means inhibition above about 32%;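 further: 0% = median of test compound wells and 100% = reference inhibitor wells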
FBW7 act: activators of human E3 ligase FBW7; Q969H0; AID 1259310; 650,000 compounds, 0.13% hits; normalized activity (activation), % at 26.1 µM; AlphaScreen FBW7–phospho-cyclin E peptide binding, activator screen; in the data active means normalized activity above about 1.9%;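 further: purified mutant Fbw7 with reduced substrate affinity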
Target sequence (Q969H0 whole entry, looked up): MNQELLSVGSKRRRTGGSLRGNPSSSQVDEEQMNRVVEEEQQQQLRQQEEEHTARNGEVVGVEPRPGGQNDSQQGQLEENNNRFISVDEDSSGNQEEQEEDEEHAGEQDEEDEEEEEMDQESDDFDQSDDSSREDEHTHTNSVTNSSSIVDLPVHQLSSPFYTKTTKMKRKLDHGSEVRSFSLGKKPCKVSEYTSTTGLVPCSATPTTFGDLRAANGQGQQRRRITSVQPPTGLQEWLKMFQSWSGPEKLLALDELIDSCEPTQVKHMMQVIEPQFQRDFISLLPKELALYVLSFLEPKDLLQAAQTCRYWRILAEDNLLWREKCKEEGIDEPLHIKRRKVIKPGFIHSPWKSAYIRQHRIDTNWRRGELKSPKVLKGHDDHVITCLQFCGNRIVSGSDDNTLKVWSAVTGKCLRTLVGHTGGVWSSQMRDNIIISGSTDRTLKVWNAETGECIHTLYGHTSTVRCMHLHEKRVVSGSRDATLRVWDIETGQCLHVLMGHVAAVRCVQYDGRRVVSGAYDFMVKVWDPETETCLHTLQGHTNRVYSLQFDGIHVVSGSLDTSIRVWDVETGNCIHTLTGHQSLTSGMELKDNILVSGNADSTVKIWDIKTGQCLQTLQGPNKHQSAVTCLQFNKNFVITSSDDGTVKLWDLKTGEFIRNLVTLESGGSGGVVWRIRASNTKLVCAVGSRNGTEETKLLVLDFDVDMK
GPR151 conf act: confirmation of human GPR151 activators; shares compounds with GPR151 activ; 6,700 tested, under 10 active; activation, % at 11.2 µM; AID 1508609; GPR151 PathHunter beta-arrestin cells, luminescence, 90 min; % of EA-reagent control over plate median;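 active means mean percent activation across replicates above the confirmation screen cutoff of 4.91%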
GPR119 counter: counter-screen for GPR151 activators: effect on human GPR119. shares compounds with GPR151 activ. GPR119 PathHunter beta-arrestin cells, luminescence, 90 min; 0 = compound-well median, 100 = enzyme-acceptor control. activation, % at 11.2 µM. 6,700 compounds, 0.3% hits;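 active means mean percent activation in the counterscreen above 29.09%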;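 further: counterscreen on off-target GPR119 to flag nonselective hits from the GPR151 activator screen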
Starred values were filed as active, the others as inactive.

Cc1oc(-c2cccc(Cl)c2)nc1CN1CCCC(C(=O)NC2CCCC2)C1 (stereo unspecified) was read as GPR151 activ -1.0, MITF inh -21.8, TEAD-YAP inh -0.9 and FBW7 act 0.4.
Screening Cc1ccc(-n2cnc3cc(C(=O)NCc4ccc(F)cc4)ccc32)cc1Cl returned GPR151 activ 5.9*, MITF inh 0.1, TEAD-YAP inh -2.1, FBW7 act -0.2, GPR151 conf act 0.1 and GPR119 counter -11.6.
Screening O=C(CNC(=O)c1ccc2c(c1)OCO2)N/N=C/c1ccc([N+](=O)[O-])cc1 returned GPR151 activ -0.2, MITF inh -15.9, TEAD-YAP inh 0.7 and FBW7 act 0.3.
`COC(=O)c1c(NC(=O)/C=C/c2cccc([N+](=O)[O-])c2)sc2c1C(C(=O)OC)CC2` (stereo unspecified) gave GPR151 activ -0.6, MITF inh -9.7, TEAD-YAP inh -9.8 and FBW7 act 0.0.
Screening O=C(/C=C/c1cccc2ccccc12)NCc1ccccc1 returned GPR151 activ 5.0*, MITF inh 15.3, TEAD-YAP inh -7.4, FBW7 act 0.2, GPR151 conf act -0.6 and GPR119 counter -8.3.
`COc1ccc(OC(=O)COc2ccccc2Cl)cc1` gave GPR151 activ 7.8*, MITF inh -14.9, TEAD-YAP inh -8.9, FBW7 act -0.2, GPR151 conf act 0.1 and GPR119 counter 8.0.
For COc1ccc(C(=O)OCc2cccc([N+](=O)[O-])c2)cc1 the results were GPR151 activ 4.2, MITF inh -2.7, TEAD-YAP inh 1.7 and FBW7 act -0.4.
`COc1ccc(CCNC(=O)COc2ccc(C(C)C)cc2)cc1` gave GPR151 activ 6.7*, MITF inh -6.1, TEAD-YAP inh 3.0, FBW7 act -0.1, GPR151 conf act -0.5 and GPR119 counter -11.8.
Screening COc1cccc(N2C(=O)NC(=O)/C(=C/c3c(OC)ccc4ccccc34)C2=O)c1 returned GPR151 activ -0.5, MITF inh -11.1, TEAD-YAP inh 2.9 and FBW7 act -0.2.
`Cc1ccc(C2C(C#N)=C(N)N(N(C)C)C3=C2C(=O)CC(c2ccccc2)C3)cc1` (stereo unspecified) gave GPR151 activ 1.9, MITF inh 7.5, TEAD-YAP inh 3.2 and FBW7 act 0.1.
Screening Cc1ccc(-c2nnc(N3CCN(C(=O)CN4CCCC4)CC3)c3ccccc23)cc1 returned GPR151 activ 0.5, MITF inh 7.5, TEAD-YAP inh 0.6 and FBW7 act 0.4.
Screening O=C(NCCN1CCOCC1)c1nn2c(c1Cl)NC(c1ccco1)CC2C(F)(F)F (stereo unspecified) returned GPR151 activ 5.7*, MITF inh 1.9, TEAD-YAP inh -1.2, FBW7 act 0.0, GPR151 conf act 0.5 and GPR119 counter 1.2.
`COc1ccc(N2C(=O)NC(=O)/C(=C/c3cccn3-c3cccc([N+](=O)[O-])c3)C2=O)cc1` gave GPR151 activ 4.9*, MITF inh 15.0, TEAD-YAP inh -0.1, FBW7 act -0.1, GPR151 conf act 0.1 and GPR119 counter 4.4.
O=C(CCC1CCCC1)Nc1ccc2c(c1)C(=O)NCCO2 was read as GPR151 activ -0.7, MITF inh 5.7, TEAD-YAP inh -62.5 and FBW7 act 0.1.
Screening COc1ccc(NC(=O)C2CCN(c3nnc(N4CCCC4=O)s3)CC2)cc1 returned GPR151 activ 6.3*, MITF inh -5.4, TEAD-YAP inh 0.6, FBW7 act -0.2, GPR151 conf act 1.1 and GPR119 counter -4.2.
For CCc1nc2ccccc2c2nn(CC(=O)N3CCOCC3)c(=O)n12 the results were GPR151 activ 6.6*, MITF inh -6.0, TEAD-YAP inh -4.9, FBW7 act -0.1, GPR151 conf act 0.0 and GPR119 counter 2.3.
For CCc1ccc(S(=O)(=O)c2nnn3c2nc(N(CC)CC)c2sccc23)cc1 the results were GPR151 activ -0.1, MITF inh -6.0, TEAD-YAP inh 3.6 and FBW7 act -0.1.
`CC(C)C(=O)N(CC(=O)Nc1sc2c(c1C(N)=O)CCCC2)Cc1ccccc1` gave GPR151 activ 7.1*, MITF inh -1.9, TEAD-YAP inh 5.6, FBW7 act -0.1, GPR151 conf act 0.3 and GPR119 counter 7.2.
For Cc1cc(C(=O)COC(=O)c2ccc(CO)cc2)c(C)n1-c1ccc(F)cc1 the results were GPR151 activ 5.0*, MITF inh -0.8, TEAD-YAP inh 8.9, FBW7 act 0.2, GPR151 conf act 0.0 and GPR119 counter 0.1.
